This is an account of results in PubChem BioAssay.

The subject of assay [1] is Plasmodium falciparum Sir2 (PF13_0152, Sir2A). The experiment in a line: pfSir2 binders on small-molecule microarrays, primary screen, biochemical, small-molecule microarray, 635 nm fluorescence (AID 1098).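 Also: score merges spot fluorescence intensity with its signal-to-noise ratio.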 Particulars: small-molecule microarray binding, fluorescence 635 nm; higher = more signal.
Assay [2] is described as follows: small-molecule microarray binders of probe aDKK1, primary screen, biochemical, biotinylated probe, 635/667 nm fluorescence (AID 1099).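 Also: score merges 667nm spot fluorescence with signal to noise across triplicate slides.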 The note with it: higher = more signal; small-molecule microarray, probe aDKK1, fluorescence unless noted.
Assay [3] can be described thus: small-molecule microarray binders of probe aCHRDL2, primary screen, biochemical, biotinylated probe, 635/667 nm fluorescence (AID 1100). The note with it: higher = more signal; small-molecule microarray, probe aCHRDL2, fluorescence unless noted.
Assay [4] in a line: splicing luciferase reporter signal modulators, primary screen, spliceosome inhibition project, cell-based, HEK293, splice +/- reporter (AID 1101).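 Also: HEK293 cells carrying a splicing-competent luciferase reporter gene; test concentration not given here.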 Particulars: luminescence, 24 h; higher = more signal, called active from +8 up or from −8 down unless noted. A general note: In a reporter assay the amount or activity of a reporter protein is the signal.
The target in assay [5] is Fibroblast growth factor 10 (Homo sapiens) (UniProt O15520). The experiment in a line: FGF10 binders on small-molecule microarrays, primary screen, biochemical, small-molecule microarray, 635 nm fluorescence (AID 1102). Particulars: FGF10 binding, fluorescence 635 nm, higher = more signal.
Fibroblast growth factor 10 (Homo sapiens), sequence (O15520 whole entry, looked up): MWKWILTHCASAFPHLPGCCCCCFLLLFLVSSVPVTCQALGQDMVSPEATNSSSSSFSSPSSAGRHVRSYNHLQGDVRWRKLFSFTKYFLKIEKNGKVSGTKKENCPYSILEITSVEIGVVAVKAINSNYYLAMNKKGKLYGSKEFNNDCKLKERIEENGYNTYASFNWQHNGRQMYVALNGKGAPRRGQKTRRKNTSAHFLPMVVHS
For assay [6], the system named is glycogen synthase kinase-3 (GSK3A per assay name; protocol says GSK3B). The experiment in a line: GSK3 binders on small-molecule microarrays, primary screen, biochemical, small-molecule microarray, 635 nm fluorescence, GSK3A (AID 1103). Also: the record names both GSK3A and GSK3B. The note with it: small-molecule microarray binding, fluorescence 635 nm; higher = more signal.
Assay [7] addresses Epidermal growth factor receptor (Homo sapiens) (UniProt P00533). The experiment in a line: EGFR binders on small-molecule microarrays, primary screen, biochemical, small-molecule microarray, 635 nm fluorescence (AID 1104).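 Also: score merges 667 nm emission intensity with spot signal to noise over triplicate slides.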 Particulars: EGFR binding, higher = more signal.
In assay [8] the target is Follistatin-related protein 3 (Homo sapiens) (UniProt O95633). The experiment in a line: FSTL3 binders on small-molecule microarrays, primary screen, biochemical, small-molecule microarray, 635 nm fluorescence (AID 1105).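 Also: score merges emission near 667 nm and signal to noise per printed spot across three slides.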 The note with it: FSTL3 binding, higher = more signal.
Follistatin-related protein 3 (Homo sapiens), sequence (O95633 whole entry, looked up): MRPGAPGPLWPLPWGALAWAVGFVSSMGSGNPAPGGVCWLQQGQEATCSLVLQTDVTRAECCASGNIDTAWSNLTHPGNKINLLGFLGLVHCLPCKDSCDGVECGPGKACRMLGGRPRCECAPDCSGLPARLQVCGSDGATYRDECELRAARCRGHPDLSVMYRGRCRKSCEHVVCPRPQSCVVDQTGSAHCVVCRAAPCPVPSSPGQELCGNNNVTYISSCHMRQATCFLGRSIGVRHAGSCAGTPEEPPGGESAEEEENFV
Assay [9] deals with Dickkopf-related protein 1 (Homo sapiens) (UniProt O94907). The experiment in a line: DKK1 binders on small-molecule microarrays, primary screen, biochemical, small-molecule microarray, 635 nm fluorescence scan (AID 1106).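 Also: score merges emission near 667 nm with signal to noise over three replicate slides.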 Particulars: DKK1 binding, higher = more signal.
Dickkopf-related protein 1 (Homo sapiens), sequence (O94907 whole entry, looked up): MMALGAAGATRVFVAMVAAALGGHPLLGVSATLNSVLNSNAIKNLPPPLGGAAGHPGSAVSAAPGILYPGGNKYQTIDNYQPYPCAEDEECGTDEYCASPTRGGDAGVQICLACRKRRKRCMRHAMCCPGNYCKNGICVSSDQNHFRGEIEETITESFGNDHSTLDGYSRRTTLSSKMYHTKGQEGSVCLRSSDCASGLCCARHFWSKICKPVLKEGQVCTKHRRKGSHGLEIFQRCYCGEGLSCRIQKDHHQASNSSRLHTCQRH
In assay [10] the test system is Inhibin beta A chain (activin A). The experiment in a line: INHBA (activin A) binders on microarrays, primary screen, biochemical, small-molecule microarray, 635 nm fluorescence scan (AID 1107).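 Also: mouse activin A protein probed at 4.33 µg/mL on printed slides; score merges bound-protein fluorescence near 667 nm with spot signal-to-noise.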 Particulars: small-molecule microarray binding, higher = more signal.
The subject of assay [11] is Human papillomavirus type 1a protein E7 (residues 44-93). The experiment in a line: HPV1a E7 fragment binders on microarrays, primary screen, biochemical, small-molecule microarray, residues 44-93, 635 nm fluorescence (AID 1108).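 Also: E7 fragment applied at 1 µg/mL in TBST for 1 h at 4 C; score combines spot fluorescence with its signal to noise ratio.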 The note with it: small-molecule microarray binding, fluorescence 635 nm; higher = more signal.
The nature of assay [12]: modulators of HCV replicon luciferase signal, primary screen, HCV replication inhibitor project, Huh7 cells, luciferase reporter (AID 1109).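 Also: huh7 hepatoma cells harbouring a luciferase neomycin HCV replicon reporter; luciferase luminescence as measure of HCV replicon replication; test concentration not given here.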 Particulars: 48 h, higher = more signal. (In general: A replicon is a self-replicating genome or part of one, used to study replication in cells.)
For assay [13], the target named is Left-right determination factor 2 (Homo sapiens) (UniProt O00292). The experiment in a line: LEFTY2 binders on small-molecule microarrays, primary screen, biochemical, small-molecule microarray, 635 nm fluorescence scan (AID 1110). Particulars: LEFTY2 binding, higher = more signal.
Left-right determination factor 2 (Homo sapiens), sequence (O00292 whole entry, looked up): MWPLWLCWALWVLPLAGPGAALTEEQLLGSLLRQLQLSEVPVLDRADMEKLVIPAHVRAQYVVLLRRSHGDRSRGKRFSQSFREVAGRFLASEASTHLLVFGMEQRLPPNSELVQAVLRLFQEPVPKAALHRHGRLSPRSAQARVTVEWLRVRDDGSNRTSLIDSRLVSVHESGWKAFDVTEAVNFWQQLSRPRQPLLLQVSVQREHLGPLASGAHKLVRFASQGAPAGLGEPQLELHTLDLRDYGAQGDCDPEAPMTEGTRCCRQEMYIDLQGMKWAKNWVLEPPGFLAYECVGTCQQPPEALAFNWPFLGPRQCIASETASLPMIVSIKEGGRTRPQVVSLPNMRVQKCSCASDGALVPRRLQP
For assay [14], the target named is Calmodulin-1 (Homo sapiens) (UniProt P0DP23). The experiment in a line: CALM1 binders on microarrays, EGTA buffer, profiling panel, biochemical, small-molecule microarray, Cy5-labelled CALM1 (AID 1111).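 Also: labelled calmodulin applied in Tris saline Tween buffer holding calcium plus EGTA and DTT.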 Particulars: Cy5-CALM1 binding fluorescence, higher = more signal.
Assay [15] has the same target. The experiment in a line: calcium-bound CALM1 binders on microarrays, profiling panel, artefact control for SMM control-protein annotation, biochemical, small-molecule microarray, Cy5-labelled CALM1, plus calcium (AID 1112).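 Also: score merges spot fluorescence with signal to noise from triplicate slides.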 The note with it: Cy5-CALM1 binding fluorescence, higher = more signal.
Assay [16] in a line: small-molecule microarray binders of probe aWnt5a, primary screen, biochemical, biotinylated probe, 635/667 nm fluorescence (AID 1113).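 Also: score merges 667 nm fluorescence intensity with signal-to-noise per printed feature.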 Particulars: higher = more signal; small-molecule microarray, probe aWnt5a, fluorescence unless noted.
The nature of assay [17]: small-molecule microarray binders of probe aShh, primary screen, biochemical, biotinylated probe, 635/667 nm fluorescence (AID 1114).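 Also: probe is biotin-labelled aShh protein from a stem cell growth factor screen; measures binding of labelled protein to compounds printed on the slide; score merges feature fluorescence at 667 nm with signal-to-noise.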 Particulars: higher = more signal; small-molecule microarray, probe aShh, fluorescence unless noted.
A short description of assay [18]: small-molecule microarray binders of probe aNog, primary screen, biochemical, biotinylated probe, 635/667 nm fluorescence (AID 1115).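 Also: probe is biotinylated aNog protein used at 0.15 µg/mL for 1 h at 4 C; z-score combines 667 nm fluorescence of each spot with its signal to noise.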 Particulars: higher = more signal; small-molecule microarray, probe aNog, fluorescence unless noted.
In assay [19] the target is Torsin-1A-interacting protein 1 (Homo sapiens) (UniProt Q5JTV8). The experiment in a line: LAP1 binders from COS7 cell lysate, primary screen, small-molecule microarray, 635/667 nm fluorescence (AID 1116). The note with it: COS7-hLAP1 lysate binding, 635 nm fluorescence, higher = more signal.
Torsin-1A-interacting protein 1 (Homo sapiens), sequence (Q5JTV8 whole entry, looked up): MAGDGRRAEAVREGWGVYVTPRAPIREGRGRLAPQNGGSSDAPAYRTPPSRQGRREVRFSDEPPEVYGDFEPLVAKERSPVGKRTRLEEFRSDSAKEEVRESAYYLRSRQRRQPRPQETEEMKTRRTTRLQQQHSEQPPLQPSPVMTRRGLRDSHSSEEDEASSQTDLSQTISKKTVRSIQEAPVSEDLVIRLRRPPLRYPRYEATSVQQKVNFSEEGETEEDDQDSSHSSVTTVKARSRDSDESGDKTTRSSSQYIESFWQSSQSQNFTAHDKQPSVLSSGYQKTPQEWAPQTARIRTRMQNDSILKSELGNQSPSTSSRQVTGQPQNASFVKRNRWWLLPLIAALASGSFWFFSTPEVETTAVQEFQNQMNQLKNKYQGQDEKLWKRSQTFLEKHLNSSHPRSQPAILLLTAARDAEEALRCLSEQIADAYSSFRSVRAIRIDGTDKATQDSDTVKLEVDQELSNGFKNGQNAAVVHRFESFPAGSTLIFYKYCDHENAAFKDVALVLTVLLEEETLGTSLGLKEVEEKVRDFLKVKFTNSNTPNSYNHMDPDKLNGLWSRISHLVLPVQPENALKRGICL
The target in assay [20] is Alpha-bungarotoxin (Bungarus multicinctus) (UniProt P60615). The experiment in a line: alpha-bungarotoxin binders on microarray, profiling panel, artefact control for SMM control protein annotation, biochemical, small-molecule microarray, Alexa647 label, 635/667 nm fluorescence (AID 1117). The note with it: alpha-BTX-A647 binding fluorescence, higher = more signal.
Alpha-bungarotoxin (Bungarus multicinctus), sequence (P60615 whole entry, looked up): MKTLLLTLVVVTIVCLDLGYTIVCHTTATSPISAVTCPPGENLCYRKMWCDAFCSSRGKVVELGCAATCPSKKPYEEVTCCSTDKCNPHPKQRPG

The source made the active and inactive calls.

Epidermal growth factor receptor (Homo sapiens), sequence (P00533 whole entry, looked up): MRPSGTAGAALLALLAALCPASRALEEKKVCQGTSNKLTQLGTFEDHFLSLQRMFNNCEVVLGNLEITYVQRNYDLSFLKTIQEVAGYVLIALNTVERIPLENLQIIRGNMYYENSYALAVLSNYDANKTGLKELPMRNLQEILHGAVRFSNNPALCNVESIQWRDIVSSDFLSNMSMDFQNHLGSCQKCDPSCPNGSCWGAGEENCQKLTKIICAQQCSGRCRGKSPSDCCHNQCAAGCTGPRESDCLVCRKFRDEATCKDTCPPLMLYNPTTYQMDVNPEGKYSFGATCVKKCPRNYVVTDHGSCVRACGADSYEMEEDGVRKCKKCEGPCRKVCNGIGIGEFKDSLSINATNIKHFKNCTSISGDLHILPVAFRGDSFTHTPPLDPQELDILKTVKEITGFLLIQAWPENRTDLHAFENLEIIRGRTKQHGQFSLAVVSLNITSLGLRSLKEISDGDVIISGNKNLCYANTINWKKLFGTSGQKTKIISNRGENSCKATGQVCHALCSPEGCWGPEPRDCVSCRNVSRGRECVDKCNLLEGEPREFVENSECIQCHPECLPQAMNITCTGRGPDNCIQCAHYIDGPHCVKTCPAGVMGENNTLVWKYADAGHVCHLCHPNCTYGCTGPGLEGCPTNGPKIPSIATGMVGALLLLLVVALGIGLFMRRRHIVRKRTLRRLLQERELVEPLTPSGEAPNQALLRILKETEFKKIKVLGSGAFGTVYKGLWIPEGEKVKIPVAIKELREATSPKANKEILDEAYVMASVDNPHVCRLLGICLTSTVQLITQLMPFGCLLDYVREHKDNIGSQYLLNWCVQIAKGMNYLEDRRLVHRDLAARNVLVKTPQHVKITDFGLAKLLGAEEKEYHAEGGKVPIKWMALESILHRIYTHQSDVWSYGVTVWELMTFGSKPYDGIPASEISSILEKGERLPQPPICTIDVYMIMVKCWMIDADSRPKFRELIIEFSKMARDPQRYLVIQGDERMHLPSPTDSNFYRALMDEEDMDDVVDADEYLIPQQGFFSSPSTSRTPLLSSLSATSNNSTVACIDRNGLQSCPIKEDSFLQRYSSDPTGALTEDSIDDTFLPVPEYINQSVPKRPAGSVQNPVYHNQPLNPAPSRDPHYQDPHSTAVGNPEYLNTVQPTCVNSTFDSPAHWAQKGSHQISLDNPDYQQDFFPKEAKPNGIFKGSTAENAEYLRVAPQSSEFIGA

With `COC(=O)[C@H]1[C@@H](O)[C@@]2(O)c3c(OC)cc(OC)cc3O[C@@]2(c2ccc(OC)cc2)[C@@H]1c1ccccc1`, the composite z-score in [1] was 0.373; in [2], -0.193; in [3], -0.482; in assay [5], 0.384; in assay [6], 0.586; in assay [7], 0.628. For the same compound, the composite z-score was 0.554 in [8]; 0.962 in assay [9]; 0.0587 in assay [10]; 0.828 in assay [11]; 0.473 in assay [13]; 0.371 in [14]. The composite z-score was -0.402 in assay [15]; -0.0606 in assay [16]; 0.0684 in assay [17]; 0.117 in assay [18]; 0.537 in assay [19]; 0.611 in [20]. Besides, the z-score in assay [4] was -1.89 (inactive); in assay [12] it was 1.91.

As to `OCc1ccc(C2=CC(c3cccs3)N(Cc3cccc(OC(F)(F)F)c3)CC2)cc1` (stereo not given), the composite z-score in assay [1] is 0.916; in assay [2] it was -0.236; in [3] it was -0.0613; in assay [5], -0.0615; in [6] it was -0.123; in assay [7] it was -0.0657. Besides, the composite z-score in assay [8] is 0.107; in [9], 0.0824; in [10] it was 1.18; in [11] it was -0.307; in assay [13], 0.198; in assay [14] it was -0.573. In addition, the composite z-score in assay [15] was -0.411; in [16] it was -0.091; in assay [17] it was -0.138; in [18], -0.244; in assay [19], 0.221; in assay [20], 0.934. Also, the results for the z-score in assay [4] and in [12] were -1.18 (inactive) and -1.07, respectively.

`COC(=O)[C@@]1(Cc2ccc(F)cc2)[C@H]2c3cc(C(=O)N(C)C)[nH]c3C[C@H]2CN1C(=O)c1ccccc1`: the composite z-score in [1] is 0.878; in assay [2], 0.588 [setting not given]; in assay [3], 0.826 [setting not given]; in assay [5] it was 0.554; in [6], -0.275; in [7], -0.157. The composite z-score in [8] was -0.589; in assay [9], -0.503; in assay [10] it was 0.938; in [11], 0.717; in [13], -0.193; in assay [14], 0.366. Moreover, the composite z-score in [15] was -0.0836; in assay [16] it was 0.0151 [setting not given]; in [17] it was -0.343 [setting not given]; in [18] it was 0.519 [setting not given]; in assay [19], 0.125; in assay [20], 0.125. The z-score in assay [4] was -0.825 [setting not given] (inactive); in [12], -0.0885.

For `COc1cc2c(cc1O)C(C)N(C)CC2` (stereo not given), the composite z-score in assay [1] is -0.528; in assay [2], 0.0766; in assay [3], 0.34; in [5], -0.0182; in assay [6] it was -0.951; in assay [7] it was -0.855. For the same compound, the composite z-score in assay [8] is -0.205; in [9] it was -0.227; in assay [10], 0.953; in assay [11] it was -1.75; in assay [13] it was -0.603; in [14] it was 1.58. Also, the composite z-score in assay [15] is 1.24; in [16], 0.0017; in [17] it was -0.0769; in assay [18], -0.343; in assay [19] it was 0.0049; in assay [20], -0.613. Moreover, the z-score in [4] is 0.844 (inactive); in assay [12] it was 0.569.

`COC(=O)[C@H]1C(=O)c2ccccc2O[C@@](C(=O)OC)(c2ccccc2)[C@@H]1c1ccccc1`: the composite z-score was 0.118 in assay [1]; -0.246 in [2]; -0.354 in assay [3]; 0.232 in assay [5]; -0.831 in assay [6]; 0.0442 in assay [7]. Besides, the composite z-score in assay [8] is -0.27; in assay [9], 0.435; in [10], 0.315; in assay [11], -0.853; in [13], 0.104; in [14], -0.558. The composite z-score in assay [15] was -0.268; in [16] it was -0.0519; in assay [17], -0.352; in [18], -0.367; in assay [19], -0.271; in assay [20], -0.579. Besides, the figures for the z-score in [4] and in assay [12] were -0.959 (inactive) and -0.424, respectively.

With `CCCC=C(CCC)[C@@H](NP(=O)(c1ccccc1)c1ccccc1)c1ccccc1`, the composite z-score in assay [1] was 0.381; in assay [2] it was -0.17; in assay [3], 0.0101; in assay [5] it was 0.657; in assay [6], 0.79; in assay [7], 0.187. Further, the composite z-score in [8] was 0.344; in [9] it was -0.151; in [10], 0.411; in assay [11] it was 1.28; in assay [13] it was 0.943; in [14] it was 1.94. The composite z-score was 0.42 in [15]; 0.208 in assay [16]; -0.106 in [17]; -0.519 in assay [18]; 0.275 in assay [19]; 0.44 in [20]. Also, the figures for the z-score in [4] and in assay [12] were -1.55 (inactive) and -1.39, respectively.

`CN1CCc2nc(CO)c(CO)cc2C1`: the composite z-score in assay [1] was -0.0844; in assay [2], 0.0703; in assay [3] it was -0.445; in assay [5], 0.297; in assay [6], 0.702; in assay [7] it was 0.514. Besides, the composite z-score in assay [8] is 0.51; in [9], 0.323; in assay [10], -0.0175; in assay [11] it was 0.22; in assay [13] it was 0.357; in [14] it was -0.192. For the same compound, the composite z-score is -0.657 in assay [15]; -0.117 in assay [16]; -0.138 in assay [17]; -0.104 in assay [18]; -0.115 in assay [19]; -0.0299 in assay [20]. For the same compound, the z-score in [4] was 0.261 (inactive); in assay [12], -0.365.

`CCCc1cc2c(n1CCO)C(C)C1CN(C(=O)c3ccccc3)C(C)(C(=O)OC)C21` (stereo not given): the composite z-score is 0.677 in assay [1]; 1.76 in assay [2]; 1.57 in assay [3]; 0.0807 in assay [5]; -0.181 in assay [6]; -0.362 in assay [7]. Besides, the composite z-score was 0.0815 in assay [8]; -0.369 in assay [9]; 1.24 in assay [10]; -0.202 in assay [11]; -0.258 in assay [13]; 2.45 in assay [14]. Further, the composite z-score is 1.06 in assay [15]; 0.353 in assay [16]; 0.0545 in [17]; 1.85 in [18]; 2.26 in [19]; 2.61 in assay [20]. The z-score in assay [4] is -1.08 (inactive); in assay [12], -1.27.
